According to PubChem BioAssay (Tox21):
Results filed as inconclusive are left out. Where a call stands in place of a potency, no number is given. More than one record can exist for a structure, and the calls need not agree. The source made the active and inactive calls. The call rests on the fitted dose curve.

test: p53 small molecule agonists, cell-based qHTS assay with human liver microsomes: qHTS cell viability counter screen (AID 1963579); conditions: p53RE-bla HCT-116 viability, ATP luminescence, 16 h, HLM; series mostly up to 66 µM; further: nearly all actives have a fitted effect of over 45% in size
Text: National Center for Advancing Translational Sciences [NCATS]
Division of Preclinical Innovation [DPI]
U.S. Environmental Protection Agency [EPA]
National Institutes of Environmental Health Sciences [NIEHS]
National Toxicology Program [NTP]
U.S. Food and Drug Administration [FDA]
p53, a tumor suppressor protein, is activated following cellular insult, including DNA damage and other cellular stresses. The activation of p53 regulates cell fate by inducing DNA repair, cell cycle arrest, apoptosis, or cellular senescence. The activation of p53, therefore, is a good indicator of DNA damage and other cellular stresses. […] The activation of the reporter gene under culture conditions can be detected by fluorescence intensity. This cell line was used to screen the Tox21 10K compound library in the condition of presence of human liver microsomes and to identify agonists that activate the p53 signaling pathway after in vitro metabolic activation (Ooka et al., Archive of Toxicology 96:1975-1987, 2022).
Tox21 Assay Protocol Summary:
The p53RE-bla cells were dispensed at 4,000cells/3ul/well in 1536-well black-clear bottom plates. After the assay plates were incubated at 37 C, 5% CO2 incubator for 5 hours, 23 nL of compounds dissolved in DMSO, positive controls or DMSO only was transferred to the assay plate. Following compound addition, 3 uL of human liver microsomes (XenoTech, Kansas City, KS) at final concentration of 0.5 mg/mL and 1uL of B-Nicotinamide adenine dinucleotide 2'-phosphate (NADPH) at final concentration of 0.5 mg/mL were transferred to the assay plate. The plates were incubated at 37 C for 16 hours. 1 uL of LiveBLAzer detection mixture was added to each well and the plates were incubated at room temperature in the dark for 2 h. Fluorescence intensity at 460 and 530 nm emission and 405 nm excitation were measured by an Envision plate reader. For cell viability readout that measures cytotoxicity, 4 ul/well of CellTiter-Glo reagent was added into the assay plates using a Flying Reagent Dispenser. After 30 min incubation at room temperature, the luminescence intensity in the plates was measured using a ViewLux plate reader.
Potency means the concentration at half of the fitted maximal effect.

Compound | Potency
Cc1ccc(S(=O)(=O)NC(=O)NN2CCCCCC2)cc1 | inactive
CCC(C)(C)C(=O)O[C@H]1C[C@@H](C)C=C2C=C[C@H](C)[C@H](CC[C@@H]3C[C@@H](O)CC(=O)O3)[C@H]21 | inactive
NCCN | inactive
c1ccc2[nH]c(-c3cscn3)nc2c1 | inactive
c1ccc(OCCOc2ccccc2)cc1 | inactive
C[C@]12CC[C@@H]3c4ccc(O)cc4C[C@@H](CCCCCCCCCS(=O)CCCC(F)(F)C(F)(F)F)[C@H]3[C@@H]1CC[C@@H]2O (stereo not given in full) | inactive
C=C(C)C(=O)OCCCCCC | inactive
COC(=O)CCCCC(=O)OC | inactive
O=C(O)Cc1c[nH]c2ccccc12 | inactive
CCc1ccc(O)cc1 | inactive
CCCCCCCCCCCCCC[N+](C)(C)C | inactive
CCCCCCCC(=O)OC | inactive
O=C(O)CCCCCCCCC(=O)O | inactive
NNc1ccc(C(=O)O)cc1 | inactive
CCNc1ccccc1 | inactive
C=CCNCC=C | inactive
O=C(O)c1ccccc1C(=O)O | inactive
C#C[C@]1(O)CC[C@H]2[C@@H]3CCc4cc(O)ccc4[C@H]3CC[C@@]21C | inactive
CN(C)CCN(Cc1cccs1)c1ccccn1 | inactive
CCCCOCCOCCOC(C)=O | inactive

Compound | Potency
C/C=C1/CC2C=CC1C2 (stereo not given) | inactive
O=CCc1ccccc1 | inactive
COc1cc(O)c(C(=O)c2ccccc2)cc1S(=O)(=O)O | inactive
NC(N)=NC(N)=NCCc1ccccc1 | inactive
NC(N)=O | inactive
CCCCC(CC)COC(=O)/C=C\C(=O)OCC(CC)CCCC (stereo not given) | inactive
C=C(C)OC(C)=O | inactive
O=C1C(c2[nH]c3ccccc3c2O)=Nc2ccccc21 | inactive
C=C[C@@]1(C)CC(=O)[C@]2(O)[C@@]3(C)[C@@H](O)CCC(C)(C)[C@@H]3[C@H](O)[C@H](OC(C)=O)[C@@]2(C)O1 | inactive
CCOCCOCCO | inactive
O=C1O[C@H](CO)[C@@H](O)[C@H](O)[C@H]1O | inactive
Cc1ccc(O)c(-n2nc3ccccc3n2)c1 | 50.9 µM (active) and inactive
O=C(O)CCCCC(=O)O | inactive
C[C@]12C[C@H](O)[C@H]3[C@@H](CCC4=CC(=O)CC[C@@]43C)[C@@H]1CC[C@@H]2C(=O)CO | inactive
CCCCC(CC)C(=O)O (stereo not given) | inactive
C/C=C(C)/C=C/C=C(C)C | inactive
Cc1ccc2ncccc2c1 | inactive
CC1(C)CC(N)CC(C)(CN)C1 (stereo not given) | inactive
C=C(C)C(=O)O[C@H]1C[C@@H]2CC[C@@]1(C)C2(C)C | inactive
CC(O)COc1ccccc1 (stereo not given) | inactive
